Experimental data taken from the supplement of paper PMC4954754.
± gives the uncertainty stated by the source.

System: HEK293T-Rex XBP1-RLuc
Assay: XBP1-RLuc splicing reporter activation, triplicate, relative to 500 nM thapsigargin (% of thapsigargin); higher = stronger IRE1/XBP1s reporter activation
Details: 6.8 µM; 18 h; screen: confirmation
Experimental: (§1)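 HEK293T-Rex cells stably expressing the ERSE-firefly luciferase (BiP promoter, ATF6-preferring) or XBP1-splicing Renilla luciferase (IRE1/XBP1s) reporter, 1536-well plates, compound at 6.8 µM for 18 hr at 37 °C; luminescence read […] and expressed as % activation = 100*(compound - median DMSO)/(median 500 nM thapsigargin - median DMSO). Primary screen was single-pass; confirmation screen in triplicate (mean ± SD).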

Compound | XBP1-RLuc splicing reporter activation
N#Cc1c(NC(=O)c2ccc3c(c2)OCO3)sc2c1CCCC2 | 2.57 ± 0.57
O=C(N/N=C/c1cccc2ccccc12)c1ccc2c(c1)OCO2 | 5.9 ± 3.2
O=C(CC(=O)Nc1ccc2nc3n(c(=O)c2c1)CCCCC3)NCc1ccco1 | 22.3 ± 2.9
Nc1nc(Nc2ccc(Cl)c(Cl)c2)nc2ccccc12 | 11.3 ± 0.79
N#C/C(=C(/O)c1cc(-c2ccccc2)nc2ccccc12)c1nc2ccccc2[nH]1 | 9.52 ± 1.4
O=C(CCc1ccccc1)Nc1ccc(Cl)cn1 | 0.292 ± 0.79
O=C(Nc1ccc(Cl)cn1)c1ccc(Cl)cc1Cl | 0.717 ± 0.56
Nc1ccccc1NC(=O)c1ccc(C(F)(F)F)cc1 | 11.1 ± 2.7
COc1cccc(C2=NOC(C(=O)Nc3cc(C)ccc3O)C2)c1 (stereo unspecified) | 14.1 ± 0.22
O=C(/C=C/c1ccco1)Nc1ccc(Br)cc1Cl | -0.469 ± 0.9
N#C/C(=C\c1ccc(O)c(O)c1)c1nc2ccccc2[nH]1 | 12.6 ± 0.2
Nc1ccc2nc(-c3ccc(Cl)cc3)[nH]c2c1 | 8.9 ± 0.25
CN(C)c1ccc(C(=NO)c2ccc(N(C)C)cc2)cc1 | 6.61 ± 1.1
CCCNc1ccnc(N2CCc3ccccc3C2)n1 | -1.35 ± 0.17
O=C(NCCc1ccc(O)cc1)c1ccc2nc(-c3csc4ccccc34)sc2c1 | 18.8 ± 1.8
Oc1ccc(/C=N/Nc2cccc3cccnc23)cc1O | 17.3 ± 2.3
O=C(NCCCn1ccnc1)c1cc(-c2cccs2)on1 | 7.54 ± 0.78
Cc1cnc(NC(=O)c2sc3nc4c(C)cccc4cc3c2N)s1 | 32.6 ± 0.95

Compound | XBP1-RLuc splicing reporter activation
CCOc1cc(C2C(C(=O)OC3CCCCC3)=C(C)NC3=C2C(=O)CC(c2ccc(OC)cc2)C3)cc(Br)c1O (stereo unspecified) | 18.5 ± 2.8
CC(=O)Nc1ccc2nc(-c3ccc(OC(C)=O)cc3)sc2c1 | 21.7 ± 1
O=c1[nH]c(/C=C2\C=Nc3ccccc32)c(O)n1-c1cccc(Cl)c1 | 47.9 ± 7.7
Cc1ccc(O)c(NC(=O)CCc2ccccc2)c1 | 17.5 ± 1.9
Cc1ccc(O)c(NC(=O)c2cc(-c3cccs3)on2)c1 | 22.7 ± 1.2
Oc1ccccc1/C=N\Nc1nc2ccccc2o1 | 19.1 ± 1.9
CCCCCC(=O)Nc1ccc(C(=O)Nc2ccccc2O)cc1 | 9.29 ± 0.42
COc1ccc(/C(C)=N/OC/C(O)=C(\C#N)c2nc3ccccc3[nH]2)cc1OC | 24.6 ± 1.4
O=C(N/N=C/c1ccc(Cl)cc1)c1n[nH]c2c1CCCC2 | 3.79 ± 8.1
COc1cc2ccccc2cc1C(=O)N/N=C/c1cccs1 | 3.81 ± 0.66
COc1cc(/C=C/c2ccc(O)c(OC)c2)ccc1O | 31.8 ± 2.2
CCCCNc1ncnc2c1cnn2-c1ccc(Cl)cc1 | 1.56 ± 1.6
Cc1ccc2nc(/C(C#N)=C/c3ccc(O)cc3)[nH]c2c1 | 13.8 ± 1.6
CCCNC(=O)c1cc(-c2cccs2)on1 | 5.97 ± 0.33
C=CCNC(=O)c1sc2nc3cc(C)c(C)cc3cc2c1N | -0.518 ± 1.4
COc1ccc(C2=Nn3c(nnc3-c3ccc(OC)cc3)SC2)cc1 | 10.4 ± 1.3
COc1cccc(C(=O)/C=C/Nc2cc(C)ccc2O)c1 | 10.2 ± 0.47
Nc1ccccc1NC(=O)c1ccc(Cl)cc1 | 10 ± 0.7

System: HEK293T-Rex ERSE-FLuc
Assay: ERSE-FLuc reporter activation, triplicate confirmation, relative to 500 nM thapsigargin (% of thapsigargin); higher = stronger ATF6/ERSE reporter activation
Details: 6.8 µM; 18 h; screen: confirmation
Experimental: as §1

Compound | ERSE-FLuc reporter activation
O=C(Nc1ccc(Cl)cn1)c1ccc(Cl)cc1Cl | 27.1 ± 2.4
Nc1ccccc1NC(=O)c1ccc(C(F)(F)F)cc1 | 27.2 ± 5.7
COc1cccc(C2=NOC(C(=O)Nc3cc(C)ccc3O)C2)c1 (stereo unspecified) | 30.3 ± 8.3
O=C(/C=C/c1ccco1)Nc1ccc(Br)cc1Cl | 25.5 ± 1.6
Cc1cnc(NC(=O)c2sc3nc4c(C)cccc4cc3c2N)s1 | 28.6 ± 7.1
Cc1ccc(O)c(NC(=O)c2cc(-c3cccs3)on2)c1 | 106 ± 4
CCCCCC(=O)Nc1ccc(C(=O)Nc2ccccc2O)cc1 | 44.9 ± 11
O=C(N/N=C/c1ccc(Cl)cc1)c1n[nH]c2c1CCCC2 | 42 ± 8.6
CCCCNc1ncnc2c1cnn2-c1ccc(Cl)cc1 | 30.3 ± 4.6
Cc1ccc2nc(/C(C#N)=C/c3ccc(O)cc3)[nH]c2c1 | 30.3 ± 3
